Bead autofluor = flagged as autofluorescent in microsphere protease counterscreen; compound autofluorescence counterscreen, microsphere flow cytometry; stronger effect = higher value; fluorescence intensity (concentration not given with the values); AID 624483; 360,000 tested, 3.1% active; in the data active means fluorescence intensity above about 16000
BoNT A protease = BoNT A light chain protease inhibition | multiplex microsphere protease substrate cleavage, flow cytometry | inhibition, % at 10 µM | 360,000 tested, 0.17% active; in the data active means inhibition above about 30%; further: plate controls were buffer without enzyme for full effect and enzyme alone for no effect
BoNT-F LC inh = blocks Botulinum neurotoxin F light chain protease; Multiplex microsphere protease cleavage assay, flow cytometry; inhibition, % at 10 µM; 360,000 tested, 0.22% active; AID 588497; in the data active means inhibition above about 35%, passing the limit was not always enough; further: plate controls were buffer without enzyme for full effect and enzyme alone for no effect
Anthrax LF inh2 = anthrax lethal factor protease inhibition; P15917; multiplex microsphere protease cleavage assay, LF; inhibition, % at 10 µM; 360,000 tested, 0.12% active; in the data active means inhibition above about 30%; further: plate controls were buffer without enzyme for full effect and enzyme alone for no effect
MazEF act = increases E. coli MazEF RNase cleavage of RNA. P0AE70. FAM/BHQ RNA-DNA oligo cleavage fluorescence, 5 h. activation, % at 20 µM. 350,000 tested, 0.32% active. AID 504720; in the data active means activation above about 50%
Target sequence (P0AE70 whole entry, looked up): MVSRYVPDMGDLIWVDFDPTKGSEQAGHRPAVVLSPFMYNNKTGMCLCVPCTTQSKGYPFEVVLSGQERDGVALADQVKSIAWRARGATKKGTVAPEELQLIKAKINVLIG
BoNTA LC inh 2 = BoNT/A light chain protease inhibition. shares compounds with BoNT A protease. multiplex microsphere protease cleavage assay, flow cytometry. inhibition, % at 10 µM. 150 tested, 10% active. AID 602325; in the data active means inhibition above about 24%
LF protease CP2 = Bacillus anthracis lethal factor protease inhibition; inhibition, % at 10 µM; 150 tested, 7% active; shares compounds with BoNT A protease; multiplex microsphere protease cleavage assay
BoNTF LC inh 2 = blocks botulinum neurotoxin F light chain protease | shares compounds with BoNT A protease | multiplex microsphere protease cleavage assay, flow cytometry | inhibition, % at 10 µM | 150 tested, 7% active | AID 602336
* = called active by the depositor; . = not tested or not shown; + = active, no number. In the library only some 3.6% were active in any assay of this set; here they are far more common. Unless noted, no stated cut-off is given here; in the data, active means inhibition above about 25%; inactive means the rest.

SMILES	Bead autofluor	BoNT A protease	BoNT-F LC inh	Anthrax LF inh2	MazEF act	BoNTA LC inh 2	LF protease CP2	BoNTF LC inh 2
CC(=NNc1nc2ccccc2o1)c1cc2ccccc2cn1	3176	51*	74*	59*	3	16	26*	54*
COc1ccc(C(=O)NCCc2c[nH]c3ccccc23)cc1[N+](=O)[O-]	4127	1	31	-19	7	.	.	.
COc1ccc(-c2nc3c(Cl)cc(C(F)(F)F)cn3c2Cc2ccsc2)cc1OC	5804	3	-1	-5	.	15	-2	13
COc1ccc(C#Cc2ccc(C3=CC(=O)CC(C)(C)C3=O)cc2)cc1	3071	29	13	30*	1	16	11	16
Cc1cc2cc(CNC(=O)c3ccc(C)c([N+](=O)[O-])c3)ccc2[nH]1	3000	65*	-89	-69	6	4	3	8
CCOc1ccc(CC(=O)NCc2ccc3c(c2)cc(C)n3C)cc1	2221	81*	-29	-8	10	3	-1	5

Source: PubChem (several laboratories)
